# Measurements as given in PMC7862700, “An all-to-all approach to the identification of sequence-specific readers for epigenetic DNA modifications on cytosine”.
# Legend:
# Experiment in all cases: DAPPL (digital affinity profiling via proximity ligation, sequencing); 10 mM Tris-HCl pH 7.5, 50 mM NaCl, 1 mM DTT, 4% glycerol, room temperature, 30 min; GST-TFs on glutathione beads, 16-mer random dsDNA library, 0.1% formaldehyde crosslink after washing; high values mean tight binding
# Details in all cases: protein: recombinant; tags: N-terminal GST; dsDNA, one strand shown
# ELK4 = biological target: T1, ELK4 (Homo sapiens, UniProt P28324-2 1-405)
# T1 sequence: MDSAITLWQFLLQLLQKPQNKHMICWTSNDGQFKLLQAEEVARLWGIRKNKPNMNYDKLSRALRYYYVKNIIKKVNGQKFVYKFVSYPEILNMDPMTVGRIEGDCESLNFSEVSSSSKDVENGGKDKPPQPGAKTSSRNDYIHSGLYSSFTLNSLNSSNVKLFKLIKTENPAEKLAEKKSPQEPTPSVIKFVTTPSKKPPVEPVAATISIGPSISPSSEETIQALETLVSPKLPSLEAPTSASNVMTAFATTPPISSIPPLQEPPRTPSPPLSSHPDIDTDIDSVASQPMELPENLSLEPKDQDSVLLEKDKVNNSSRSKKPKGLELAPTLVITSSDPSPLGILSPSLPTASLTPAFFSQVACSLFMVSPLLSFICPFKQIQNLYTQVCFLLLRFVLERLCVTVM
# Outline: (§1)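 Binding signal is each hexamer's read frequency for a factor divided by its frequency in the tag-only sample. The factors were GST-fused human transcription factors from yeast, captured on glutathione beads, DNA-barcoded and pooled with that sample. Pools were incubated with 200 nmole of a random double-stranded 16-mer DNA library in Tris/NaCl/DTT/glycerol buffer at room temperature for 30 min, then washed, crosslinked with 0.1% formaldehyde, proximity-ligated with BsaI/T4 ligase (1 h, 37 °C), PCR-amplified and sequenced on an Illumina NextSeq500.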
# ETV2 = biological target: T2, ETV2 (Homo sapiens, UniProt O00321 1-342)
# T2 sequence: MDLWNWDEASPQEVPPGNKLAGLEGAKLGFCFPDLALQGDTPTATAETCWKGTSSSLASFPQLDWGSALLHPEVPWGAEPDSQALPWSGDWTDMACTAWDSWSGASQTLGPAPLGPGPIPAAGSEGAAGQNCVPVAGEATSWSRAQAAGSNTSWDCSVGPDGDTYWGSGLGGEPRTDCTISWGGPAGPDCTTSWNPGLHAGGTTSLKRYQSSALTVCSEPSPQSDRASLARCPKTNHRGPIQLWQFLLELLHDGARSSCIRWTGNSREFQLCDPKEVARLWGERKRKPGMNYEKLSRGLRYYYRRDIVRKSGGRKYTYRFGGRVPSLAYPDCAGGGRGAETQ
# Outline: as §1
# ELF3 = biological target: T3, ELF3 (Homo sapiens, UniProt P78545 1-371)
# T3 sequence: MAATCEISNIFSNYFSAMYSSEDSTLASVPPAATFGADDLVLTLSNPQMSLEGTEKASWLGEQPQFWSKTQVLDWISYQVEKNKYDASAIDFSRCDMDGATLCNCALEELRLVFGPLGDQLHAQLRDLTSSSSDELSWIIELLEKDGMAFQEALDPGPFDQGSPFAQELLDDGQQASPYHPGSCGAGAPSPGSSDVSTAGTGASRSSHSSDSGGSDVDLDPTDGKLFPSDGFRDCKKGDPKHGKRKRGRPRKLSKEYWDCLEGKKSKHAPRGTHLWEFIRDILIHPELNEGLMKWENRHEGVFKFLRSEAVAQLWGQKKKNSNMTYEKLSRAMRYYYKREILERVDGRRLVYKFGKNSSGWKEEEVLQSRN
# Outline: as §1
# ETV1 = ETV1 (Homo sapiens, UniProt P50549 1-477)
# Outline: as §1
# ERF = biological target: T4, ERF (Homo sapiens, UniProt P50548 1-548)
# T4 sequence: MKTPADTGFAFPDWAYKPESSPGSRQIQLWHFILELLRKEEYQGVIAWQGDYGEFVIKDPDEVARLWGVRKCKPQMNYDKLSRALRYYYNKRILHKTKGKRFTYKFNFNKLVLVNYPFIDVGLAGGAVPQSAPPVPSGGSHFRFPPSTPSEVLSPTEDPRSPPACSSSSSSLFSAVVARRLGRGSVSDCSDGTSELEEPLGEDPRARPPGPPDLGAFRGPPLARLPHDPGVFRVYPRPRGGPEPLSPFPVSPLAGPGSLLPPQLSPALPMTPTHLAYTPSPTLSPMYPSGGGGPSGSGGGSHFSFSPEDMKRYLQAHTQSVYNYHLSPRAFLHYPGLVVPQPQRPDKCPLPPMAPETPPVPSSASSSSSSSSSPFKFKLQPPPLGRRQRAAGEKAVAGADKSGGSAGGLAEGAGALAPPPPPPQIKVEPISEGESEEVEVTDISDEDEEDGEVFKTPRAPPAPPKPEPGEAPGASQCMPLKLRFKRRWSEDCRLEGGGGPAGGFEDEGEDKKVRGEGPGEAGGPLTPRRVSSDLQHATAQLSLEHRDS
# Outline: as §1
# ETV3L = biological target: T5, ETV3L (Homo sapiens, UniProt Q6ZN32 1-361)
# T5 sequence: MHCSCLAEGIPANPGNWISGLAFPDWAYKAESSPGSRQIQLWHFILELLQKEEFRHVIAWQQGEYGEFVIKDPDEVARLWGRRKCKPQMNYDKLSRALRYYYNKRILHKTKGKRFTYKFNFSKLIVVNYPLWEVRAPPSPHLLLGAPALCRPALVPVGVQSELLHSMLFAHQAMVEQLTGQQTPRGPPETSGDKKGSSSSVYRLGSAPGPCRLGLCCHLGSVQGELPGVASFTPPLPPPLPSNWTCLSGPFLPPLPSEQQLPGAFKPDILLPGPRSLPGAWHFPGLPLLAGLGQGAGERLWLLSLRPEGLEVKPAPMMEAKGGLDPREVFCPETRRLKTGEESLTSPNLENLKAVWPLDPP
# Outline: as §1
# ETS2 = biological target: T6, ETS2 (Homo sapiens, UniProt P15036 1-469)
# T6 sequence: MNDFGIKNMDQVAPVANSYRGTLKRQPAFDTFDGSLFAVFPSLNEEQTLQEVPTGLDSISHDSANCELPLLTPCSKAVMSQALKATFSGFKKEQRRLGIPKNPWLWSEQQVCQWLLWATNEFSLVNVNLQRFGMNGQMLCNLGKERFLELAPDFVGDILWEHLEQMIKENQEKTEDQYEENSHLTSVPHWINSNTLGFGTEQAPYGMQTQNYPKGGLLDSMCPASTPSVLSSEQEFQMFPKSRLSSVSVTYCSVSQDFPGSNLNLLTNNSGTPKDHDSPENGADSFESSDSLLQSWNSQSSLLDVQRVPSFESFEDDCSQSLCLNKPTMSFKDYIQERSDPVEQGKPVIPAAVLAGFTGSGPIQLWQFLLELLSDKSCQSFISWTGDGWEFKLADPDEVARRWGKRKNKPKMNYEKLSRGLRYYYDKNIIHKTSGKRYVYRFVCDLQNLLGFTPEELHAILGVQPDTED
# Outline: as §1
# SPDEF = biological target: T7, SPDEF (Homo sapiens, UniProt O95238 1-335)
# T7 sequence: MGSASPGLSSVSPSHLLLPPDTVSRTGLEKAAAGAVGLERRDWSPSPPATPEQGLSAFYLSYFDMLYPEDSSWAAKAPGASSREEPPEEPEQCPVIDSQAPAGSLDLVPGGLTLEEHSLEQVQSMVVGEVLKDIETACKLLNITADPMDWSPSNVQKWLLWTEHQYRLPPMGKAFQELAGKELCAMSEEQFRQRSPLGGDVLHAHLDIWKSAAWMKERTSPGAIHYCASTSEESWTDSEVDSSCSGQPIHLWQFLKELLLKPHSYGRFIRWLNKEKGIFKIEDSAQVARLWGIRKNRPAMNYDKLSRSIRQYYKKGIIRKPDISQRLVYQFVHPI
# Outline: as §1
# ETV3 = biological target: T8, ETV3 (Homo sapiens, UniProt P41162-2 1-143)
# T8 sequence: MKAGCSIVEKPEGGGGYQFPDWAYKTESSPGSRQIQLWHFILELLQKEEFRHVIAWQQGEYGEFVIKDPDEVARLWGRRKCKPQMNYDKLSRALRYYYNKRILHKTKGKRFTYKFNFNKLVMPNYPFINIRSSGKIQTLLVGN
# Outline: as §1
# ETV6 = ETV6 (Homo sapiens, UniProt P41212 1-452)
# Outline: as §1
# ETV6, sequence (P41212 whole entry): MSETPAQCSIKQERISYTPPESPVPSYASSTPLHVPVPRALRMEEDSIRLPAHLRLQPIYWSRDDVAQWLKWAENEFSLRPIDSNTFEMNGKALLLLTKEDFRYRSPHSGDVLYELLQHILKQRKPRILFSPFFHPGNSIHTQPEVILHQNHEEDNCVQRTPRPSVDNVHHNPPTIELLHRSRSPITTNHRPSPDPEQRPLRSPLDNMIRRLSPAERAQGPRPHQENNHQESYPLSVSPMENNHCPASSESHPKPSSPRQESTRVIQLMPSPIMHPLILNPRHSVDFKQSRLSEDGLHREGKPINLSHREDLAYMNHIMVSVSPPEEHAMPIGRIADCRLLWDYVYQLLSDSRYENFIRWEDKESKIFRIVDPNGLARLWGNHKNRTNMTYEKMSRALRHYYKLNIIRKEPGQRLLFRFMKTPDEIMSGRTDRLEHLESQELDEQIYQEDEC
# ETV1, sequence (P50549 whole entry): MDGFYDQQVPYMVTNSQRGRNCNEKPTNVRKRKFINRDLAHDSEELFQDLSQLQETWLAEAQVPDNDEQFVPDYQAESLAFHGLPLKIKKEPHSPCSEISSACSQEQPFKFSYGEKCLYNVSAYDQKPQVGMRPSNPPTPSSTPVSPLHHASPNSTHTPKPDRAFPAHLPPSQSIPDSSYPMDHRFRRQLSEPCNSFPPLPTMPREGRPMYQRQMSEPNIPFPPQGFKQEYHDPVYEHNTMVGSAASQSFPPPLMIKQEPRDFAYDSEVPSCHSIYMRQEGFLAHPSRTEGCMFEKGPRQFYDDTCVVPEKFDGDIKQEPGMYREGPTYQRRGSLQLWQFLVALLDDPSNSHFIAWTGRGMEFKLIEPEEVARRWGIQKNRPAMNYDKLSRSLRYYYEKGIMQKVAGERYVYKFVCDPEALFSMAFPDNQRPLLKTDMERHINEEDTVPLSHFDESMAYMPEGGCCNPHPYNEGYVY
sequence,measurement,setting,value
CTAGCG,binding signal,ELK4,"1.16 fold enrichment (6-mer frequency, TF over GST control)"
same,binding signal,ETV2,"1.09 fold enrichment (6-mer frequency, TF over GST control)"
same,binding signal,ELF3,"1.05 fold enrichment (6-mer frequency, TF over GST control)"
same,binding signal,ETV1,"1.17 fold enrichment (6-mer frequency, TF over GST control)"
same,binding signal,ERF,"1.31 fold enrichment (6-mer frequency, TF over GST control)"
same,binding signal,ETV3L,"1.07 fold enrichment (6-mer frequency, TF over GST control)"
same,binding signal,ETS2,"1.18 fold enrichment (6-mer frequency, TF over GST control)"
same,binding signal,SPDEF,"1.1 fold enrichment (6-mer frequency, TF over GST control)"
same,binding signal,ETV3,"1.15 fold enrichment (6-mer frequency, TF over GST control)"
same,binding signal,ETV6,"1.08 fold enrichment (6-mer frequency, TF over GST control)"
